This is a sample that favours compounds with a hit; in the whole collection about 2.8% have one here.
PAX8 reporter: inhibitors of PAX8 transcriptional activity in RMG-I cells | RMG-I TPO-luciferase reporter, SteadyGlo, 24 h | inhibition, % at 12.6 µM | 1.2% of 360,000 active | AID 652154;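 active means mean replicate inhibition at least 60% with every replicate also reaching 60%; inconclusive means only one of the two criteria is met; inactive means mean below 60% and not all replicates reaching 60%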;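 further: luciferase light reporting Pax8 driven TPO promoter activity; plate controls were median of neutral control wells for no effect and mitoxantrone controls for full effect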
Shn3 inh set2: Schnurri-3 reporter inhibition in Clone20 osteoblasts. Clone20 osteoblast Shn3 3'UTR firefly luciferase, 24 h. inhibition, % at 12.5 µM. 0.52% of 360,000 active;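 active means mean inhibition of at least 75% with every replicate also reaching 75%; inconclusive means mean inhibition at least 75% but some replicate below; inactive means mean inhibition below 75%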;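 further: 0% = median of neutral control wells and 100% = pilot-screen positive control compound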
LMP1 NFkB inh: Epstein-Barr LMP1 NF-kappaB reporter inhibition. 0.69% of 350,000 active. LMP1-induced NF-kappaB luciferase reporter cells, luminescence. inhibition, % at 12.5 µM; in the data active means inhibition above about 41%; inconclusive means no clear call, values can overlap the other calls;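 further: 0% = neutral control wells and 100% = reference inhibitor control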
HIV Env fusion: blocks HIV Env-driven cell-cell fusion | inhibition, % at 12.3 µM | AID 651610 | 1.1% of 360,000 active | HeLa-JRFL Env/CEM21 cell fusion, luciferase;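 active means mean replicate inhibition score of at least 50 and every replicate individually at or above 50; inconclusive means only one of the two criteria met; inactive means mean below 50 and not all replicates reaching 50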;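 further: 0% = plate neutral controls and 100% = maraviroc near 300 nM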
N-glyco inh: N-linked glycosylation inhibition | D54 ERlucT glycosylation luciferase reporter, 24 h; percent of 100 nM tunicamycin response | 0.23% of 360,000 active | reporter increase, % at 12.5 µM;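 active means mean luciferase reporter signal, scaled so untreated is 0 and the glycosylation-blocking control 100, at or above a set limit in every replicate; inconclusive means mean reaches the limit but not every replicate does; inactive means mean below the limit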;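 further: luciferase carries N-glycosylation sites so blocking glycosylation raises the light; 0% = median of neutral control wells and 100% = median of 100 nM tunicamycin wells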
NSD2 HMT inh: blocks human histone methyltransferase NSD2 | O96028 | NSD2 peptide methylation, AlphaScreen, 120 min | inhibition, % at 12.5 µM | 0.54% of 310,000 active; in the data active means inhibition above about 50%
Target sequence (O96028 whole entry, looked up): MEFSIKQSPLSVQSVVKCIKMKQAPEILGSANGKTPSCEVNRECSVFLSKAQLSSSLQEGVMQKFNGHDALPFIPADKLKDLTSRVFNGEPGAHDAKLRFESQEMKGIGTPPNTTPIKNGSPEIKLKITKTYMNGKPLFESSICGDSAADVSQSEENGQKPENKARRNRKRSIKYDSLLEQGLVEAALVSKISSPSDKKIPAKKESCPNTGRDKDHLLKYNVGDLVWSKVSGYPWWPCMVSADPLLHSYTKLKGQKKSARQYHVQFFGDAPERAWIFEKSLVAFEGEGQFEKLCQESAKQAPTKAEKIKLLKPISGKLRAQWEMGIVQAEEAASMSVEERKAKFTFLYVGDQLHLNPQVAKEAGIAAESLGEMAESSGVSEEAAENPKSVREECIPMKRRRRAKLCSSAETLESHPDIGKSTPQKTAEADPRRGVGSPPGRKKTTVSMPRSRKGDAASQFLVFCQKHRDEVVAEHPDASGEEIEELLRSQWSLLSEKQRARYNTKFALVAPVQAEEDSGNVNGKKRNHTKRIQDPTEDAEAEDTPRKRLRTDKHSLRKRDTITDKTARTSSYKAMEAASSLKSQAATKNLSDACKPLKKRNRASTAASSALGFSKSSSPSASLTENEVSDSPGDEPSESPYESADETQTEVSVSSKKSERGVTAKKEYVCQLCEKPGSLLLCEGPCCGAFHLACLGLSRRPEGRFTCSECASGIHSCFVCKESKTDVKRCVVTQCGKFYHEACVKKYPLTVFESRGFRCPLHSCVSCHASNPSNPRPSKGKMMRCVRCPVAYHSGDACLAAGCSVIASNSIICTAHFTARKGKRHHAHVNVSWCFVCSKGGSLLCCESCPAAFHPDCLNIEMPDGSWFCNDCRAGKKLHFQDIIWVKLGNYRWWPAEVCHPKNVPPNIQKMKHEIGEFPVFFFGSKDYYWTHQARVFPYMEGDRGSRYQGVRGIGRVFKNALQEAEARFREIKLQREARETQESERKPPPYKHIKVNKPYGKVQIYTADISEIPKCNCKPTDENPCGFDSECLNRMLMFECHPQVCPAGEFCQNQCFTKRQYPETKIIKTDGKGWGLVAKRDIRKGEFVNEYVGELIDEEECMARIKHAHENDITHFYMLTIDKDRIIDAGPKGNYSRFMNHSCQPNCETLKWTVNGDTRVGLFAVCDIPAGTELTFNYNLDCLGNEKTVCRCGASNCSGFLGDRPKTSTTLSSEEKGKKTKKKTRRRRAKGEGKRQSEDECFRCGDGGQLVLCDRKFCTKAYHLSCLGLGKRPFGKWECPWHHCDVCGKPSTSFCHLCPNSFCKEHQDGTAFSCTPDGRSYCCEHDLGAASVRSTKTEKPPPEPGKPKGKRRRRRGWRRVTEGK
An asterisk follows results filed as active; ? = inconclusive; . = not tested or not shown; ! = not confirmed by another sample; [ ] = remark or other dose.

SMILES	PAX8 reporter	Shn3 inh set2	LMP1 NFkB inh	HIV Env fusion	N-glyco inh	NSD2 HMT inh
C[C@H](CO)N1C[C@H](C)[C@@H](CN(C)S(=O)(=O)c2ccccc2)OCCCC[C@H](C)Oc2ccc(NS(=O)(=O)c3ccc(Cl)cc3)cc2C1=O	85.7*	.	.	-13.4[16.7 µM]	.	.
CCCCCCCCN1C(=O)[C@H](CC(=O)NCc2ccc(OC)c(OC)c2)C[C@@]2(C(=O)OCC)CCCC=C12	35.2	.	.	69.7*	.	.
COc1ccccc1S(=O)(=O)n1cc(Cc2ccccc2)c(N)n1	.	21.0	-0.9	78.9*	-1.4	.
Nc1ccc(N2CCCCC2)c2nonc12	-17.1	10.2	8.4	-11.2	1.3	82.6*
CCOC(=O)[C@@H]1[C@H]2COc3ccccc3[C@H]2N2C(=O)N(c3cccc(Cl)c3)C(=O)[C@@]12C	.	6.8	3.6	.	-2.1	.
CCOC(=O)[C@@H]1[C@H]2COc3cc(OC)ccc3[C@@H]2N2C(=O)N(c3ccc(Br)cc3)C(=O)[C@@]12C	-8.5	2.0	5.9	-5.2	0.3	.
O=C(Nc1ccc2c(c1)[C@H]1C[C@H](CC(=O)N3CCOCC3)O[C@@H](CO)[C@H]1O2)NC1CCCCC1	-3.1	.	.	16.2[16.7 µM]	.	.
C=CCn1c(SCC(=O)NCc2ccc3c(c2)OCO3)nc2scc(-c3ccc(F)cc3)c2c1=O	-1.5	16.3	-1.6	106.7*	1.2	-8.0
O=C(Nc1ccc2c(c1)OCO2)N[C@@H]1CC[C@@H](CCNC(=O)C2CC2)O[C@@H]1CO	2.6	.	.	-5.9[16.7 µM]	.	.
COCCNC(=O)C(=O)c1c(-c2ccccc2)[nH]c2ccccc12	-2.6	-41.8	-13.8	9.9	0.8	.
CCOC(=O)[C@@H]1[C@H]2COc3cc(OC)ccc3[C@H]2N2C(=O)N(c3cccc(F)c3)C(=O)[C@@]12C	5.6	-25.5	-2.4	95.3*	1.1	.
CO[C@H]1CN(C)C(=O)c2ccc(NC(=O)NC(C)C)cc2OC[C@@H](C)N(C)C[C@H]1C	.	.	.	4.0[16.7 µM]	.	.
O=C(C[C@@H]1CC[C@H](NC(=O)Cc2ccccn2)[C@@H](CO)O1)NCCc1ccncc1	3.2	.	.	-6.1[16.7 µM]	.	.
COc1cc(OC)cc(-c2cc3nc(C)c(CCC(=O)O)c(C)n3n2)c1	55.9	78.5	52.7*	72.8*	-2.7	.
CNC[C@H]1OCCCC[C@H](C)Oc2ccc(NS(=O)(=O)c3ccc(Cl)cc3)cc2C(=O)N([C@H](C)CO)C[C@@H]1C	8.2	.	.	-7.3[16.7 µM]	.	.
CS(=O)(=O)c1ccc(C(=O)OCC(=O)Nc2cccnc2Cl)cc1[N+](=O)[O-]	.	94.4*	1.9	.	-3.6	3.2
CO[C@H]1CN(C)C(=O)c2ccc(NS(C)(=O)=O)cc2OC[C@@H](C)N(C(=O)C2CC2)C[C@@H]1C	-3.4	.	.	.	.	.
COc1ccc([C@H]2CC(=O)C=C(c3ccc(F)cc3OCc3ccccc3)C2)cc1OC	51.9	81.3	11.3	72.2*	-5.6	.
Cn1nc(C2CC2)cc1NC(=O)C1(C)CCN1C(=O)c1ccccc1CCc1ccccc1 (stereo not drawn)	12.8	2.9	.	64.1*	-0.6	3.8
CCC(=O)N1[C@@H](CO)[C@@H](c2ccc(-c3ccccc3)cc2)[C@@H]1CNC(=O)COC	18.7	.	.	.	.	.
NCCCS(=O)(=O)O	-14.9	-19.0	53.9*!	-3.4	1.2	.
CC(C)NC(=O)N(C)C[C@@H]1Oc2ccc(NC(=O)CCCCCC(=O)Nc3ccccc3N)cc2CC(=O)N([C@@H](C)CO)C[C@@H]1C	-11.3	.	.	12.2[16.7 µM]	.	.
C[C@H](CO)N1C[C@H](C)[C@@H](CN(C)Cc2ccc(Cl)c(Cl)c2)Oc2ccc(NS(=O)(=O)c3ccccc3)cc2CC1=O	83.3*	.	.	-4.6[16.7 µM]	.	.
CCOC(=O)c1cnn(CCOC(=O)c2cccc(F)c2)c1NC(=O)c1cccc(F)c1	110.2*	-7.6	3.8	.	0.2	-3.6
C[C@H](O)C#Cc1ccc2c(c1)O[C@@H](CN(C)Cc1ccc(-c3ccccc3)cc1)[C@H](C)CN([C@@H](C)CO)S2(=O)=O	87.2*	82.6	-118.4	13.1	-9.1	.
SMILES	PAX8 reporter	Shn3 inh set2	LMP1 NFkB inh	HIV Env fusion	N-glyco inh	NSD2 HMT inh
Cc1csc(NC(=O)C(C)Oc2ccc(Br)cc2)n1 (stereo not drawn)	105.7*	9.6	-2.9	-6.8	-2.8	-0.1
COC(=O)[C@]1(Cc2ccccc2N=[N+]=[N-])N=C(c2ccc(OCCCO)cc2)O[C@@H]1c1ccccc1	.	.	.	49.2[16.7 µM]	.	.
Cc1cc(C)n(-c2cc(-n3nc(C)cc3C)ncn2)n1	.	96.2*	-7.0	-45.2	1.6	26.3
C[C@@H]1CN([C@@H](C)CO)C(=O)c2cc(NS(=O)(=O)c3ccccc3)ccc2O[C@H]1CN(C)Cc1ccncc1	-5.3	.	.	.	.	.
O=C(Nc1cccnc1)c1ccc(CN2CCc3ccccc3C2)cc1	6.5	16.2	12.9	53.9*	0.3	-2.8
CC(C)Cn1c(SCC(=O)NC2CC2)nc2ccccc21	2.8	-3.3	-8.3	95.3*	1.3	.
C[C@H]1CN([C@@H](C)CO)C(=O)c2cc(C3=CCCC3)cnc2O[C@H]1CN(C)Cc1ccc(C(=O)O)cc1	8.8	.	.	10.8[16.7 µM]	.	.
O=C(C[C@@H]1C[C@@H]2c3cc(NC(=O)Nc4ccccc4F)ccc3O[C@@H]2[C@H](CO)O1)NCc1ccc(Oc2ccccc2)cc1	82.3*	.	.	2.5[16.7 µM]	.	.
CSc1cnc2c(=O)n(C)c(=O)[nH]c2n1	-6.5	-12.6	6.4	20.7	1.6	-0.6
COc1cccc(-c2nnc3n2N=C(C(C)(C)C)CS3)c1	-13.3	-3.4	64.6*	111.8*	-14.3	-1.1
C[C@@H]1CCCCO[C@@H](CN(C)C(=O)C2CCCCC2)[C@H](C)CN([C@H](C)CO)C(=O)c2cc(NS(=O)(=O)c3ccc(Cl)cc3)ccc2O1	79.3*	.	.	0.1[16.7 µM]	.	.
O=C(CCCc1ccccc1)NC1CC1	0.8	-11.6	1.5	-18.9	0.2	0.9
C[C@H](CO)N1C[C@H](C)[C@H](CN(C)S(=O)(=O)c2ccc(Cl)cc2)Oc2ccc(NC(=O)Nc3ccc4c(c3)OCO4)cc2C1=O	.	.	.	110.7*[16.7 µM]	.	.
Cc1ccc(C)c(C(=O)CSc2nnnn2C(C)C)c1	.	0.6	4.8	-111.3	-1.2	1.7
CCCCCC/C(C)=C1/SC(=S)NC1=O	.	-3.7	-5.8	.	-2.4	8.7
Cc1noc(C)c1S(=O)(=O)Nc1ccc2c(c1)C(=O)N([C@H](C)CO)C[C@@H](C)[C@H](CN(C)C(=O)c1ccncc1)OCCCC[C@@H](C)O2	-0.7	.	.	-7.2[16.7 µM]	.	.
Cc1noc(C)c1S(=O)(=O)N(C)C[C@H]1OCCCC[C@H](C)Oc2ccc(NC(=O)Nc3ccc4c(c3)OCO4)cc2C(=O)N([C@H](C)CO)C[C@@H]1C	0.5	.	.	56.9*[16.7 µM]	.	.
CCCc1[nH]n(-c2nc3ccccc3s2)c(=O)c1C=NCCCOC	-10.2	-27.0	-8.5	-6.5	0.5	0.0
CO[C@H]1CN(C)C(=O)c2cc(NC(=O)NC3CCCCC3)ccc2OC[C@H](C)N(C)C[C@H]1C	0.6	.	.	1.7[16.7 µM]	.	.

High-throughput results as filed in PubChem BioAssay.
